Test results as given in the supplement of paper PMC3898565.
± gives the uncertainty stated by the source.

System: U87
Experiment: cell viability relative to vehicle control; higher = less growth inhibition (less active)
Details: 10 µM; 72 h
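Further: viable cell number estimated from Alamar Blue fluorescence read at 560/90, part of a single-dose primary screen of an FDA-approved drug library.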

Compound | cell viability [%]
CN1[C@@H](CC(=O)c2ccccc2)CCC[C@H]1C[C@H](O)c1ccccc1 | 98.58 ± 0.82
Cc1cccc(C)c1NC(=O)C1CCCCN1C (stereo not given) | 106 ± 0.63
Nc1ccn([C@@H]2O[C@H](CO)[C@@H](O)[C@@H]2O)c(=O)n1 [2(1H)-Pyrimidinone, 4-amino-1-D-arabinofuranosyl- [CAS]] | 47.5 ± 2.9
O=C1N[C@H](C(=O)O)CS1 [4-Thiazolidinecarboxylic acid, 2-oxo-, (R)- [CAS]] | 101.1 ± 0.43
CCN1CCC[C@H]1CNC(=O)c1c(O)c(Cl)cc(Cl)c1OC [Raclopride] | 99.9 ± 6.5
CS(=O)(=O)c1ccc(C2=C(c3ccccc3)C(=O)OC2)cc1 | 107.7 ± 0.87
Oc1ccc(/C=C/c2cc(O)cc(O)c2)cc1 [resveratrol] | 100.5 ± 0.97
O=c1ncc(F)c[nH]1 [5-fluoro-2-pyrimidone] | 106.8 ± 0.67
C[C@H]1[C@H](OC(=O)CCC(=O)O)O[C@@H]2O[C@@]3(C)CC[C@H]4[C@H](C)CC[C@@H]1[C@@]24OO3 | 98.9 ± 1.1
CN(CCCN1c2ccccc2CCc2ccccc21)CC(=O)c1ccc(Cl)cc1 | 107 ± 2.2
COc1cc(C(=O)NS(=O)(=O)c2ccccc2C)ccc1Cc1cn(C)c2ccc(NC(=O)OC3CCCC3)cc12 | 104 ± 1.1
C=C1/C(=C\C=C2/CCC[C@]3(C)[C@@H]([C@H](C)/C=C/[C@@H](O)C4CC4)CC[C@@H]23)C[C@@H](O)C[C@@H]1O | 100 ± 1.4
O=C(c1ccc(F)cc1)C1CCN(CCn2c(=S)[nH]c3ccccc3c2=O)CC1 [Altanserin] | 99.9 ± 2.9
CCOC(=O)OC(C)OC1=C(C(=O)Nc2ccccn2)N(C)S(=O)(=O)c2ccccc21 (stereo not given) | 107 ± 1.1
CC(C)(C)NC(=O)[C@@H]1CN(Cc2cccnc2)CCN1C[C@@H](O)C[C@@H](Cc1ccccc1)C(=O)N[C@H]1c2ccccc2C[C@H]1O | 105.6 ± 0.74
CN(C)CCc1c[nH]c2ccc(Cn3cncn3)cc12 | 101 ± 4.5
Nc1nc(O)c2ncn(CCC(CO)CO)c2n1 | 103 ± 2.2
NC(=O)N1c2ccccc2CC(=O)c2ccccc21 [Trileptal] | 102 ± 2.4
CCC1=C(C)CN(C(=O)NCCc2ccc(S(=O)(=O)NC(=O)N[C@H]3CC[C@H](C)CC3)cc2)C1=O | 105 ± 2.2
CC(=O)NC[C@H]1CN(c2ccc(N3CCOCC3)c(F)c2)C(=O)O1 | 103 ± 1.8

Compound | cell viability [%]
CN(C)CCC(c1ccc(Cl)cc1)c1ccccn1 (stereo not given) [Chlorpheniramine] | 109 ± 2.8
C[C@H]1COc2c(C3(N)CC3)c(F)cc3c(=O)c(C(=O)O)cn1c23 | 101.8 ± 0.5
N[C@@H]1CONC1=O | 96.3 ± 5
Nc1nnc(-c2cccc(Cl)c2Cl)c(N)n1 | 102 ± 1.2
O=C1c2c(O)cc(O)cc2O[C@H](c2ccc(O)c(O)c2)[C@H]1O | 90.7 ± 4.5
CNCC[C@@H](Oc1ccccc1C)c1ccccc1 | 108.2 ± 1
CN1CCCCC1CCN1c2ccccc2Sc2ccc([S+](C)[O-])cc21 (stereo not given) [Mesoridazine] | 105 ± 2.8
Nc1nc(Cl)nc2c1ncn2[C@H]1C[C@H](O)[C@@H](CO)O1 | 35.4 ± 1.4
CCC(=O)O[C@]1(C(=O)SCF)[C@H](C)C[C@H]2[C@@H]3C[C@H](F)C4=CC(=O)C=C[C@]4(C)[C@@]3(F)[C@@H](O)C[C@@]21C | 105 ± 2.2
Cc1ccsc1C(=CCCN1CCC[C@@H](C(=O)O)C1)c1sccc1C | 104 ± 1.1
COc1cc(C)c(Cc2cnc(N)nc2N)cc1OC | 100 ± 1.7
COc1cc2nc(N(C)CCCNC(=O)C3CCCO3)nc(N)c2cc1OC (stereo not given) | 101 ± 1.4
CCOC(=O)N1CCC(=C2c3ccc(Cl)cc3CCc3cccnc32)CC1 | 102 ± 2.4
NC(=O)OCC(COC(N)=O)c1ccccc1 [Felbamate] | 105.7 ± 1
C[C@]12CC[C@@H]3c4ccc(OS(=O)(=O)O)cc4CC[C@H]3[C@@H]1CCC2=O | 110.8 ± 0.43
C[C@@H]1C[C@H]2[C@@H]3C[C@H](F)C4=CC(=O)C(Cl)=C[C@]4(C)[C@@]3(F)[C@@H](O)C[C@]2(C)[C@@]1(O)C(=O)CO | 102.1 ± 0.4
O=C1c2c(O)cc(O)cc2O[C@H](c2ccc(O)c(O)c2)[C@H]1O (racemic) | 85.3 ± 2.2
O=C(O[C@@H]1C[C@@H]2C[C@H]3C[C@H](C1)N2CC3=O)c1c[nH]c2ccccc12 | 105.8 ± 0.72
CN1CCN(C2=Nc3ccccc3Oc3ccc(Cl)cc32)CC1 [Loxapine] | 102 ± 1.6
Nc1ccn([C@H]2CC[C@@H](CO)O2)c(=O)n1 | 100 ± 2.5
